According to PubChem BioAssay AID1508622 (National Center for Advancing Translational Sciences (NCATS), 2021):
Activity calls are given as the source filed them. A call without a number means that no potency is given here. Calls follow the shape of the dose curve; as a rule, active = well fitted activation curve with a large enough effect; inconclusive = small, poorly fitted or top-dose-only effect; inactive = no such curve, though single readings can be large or run the other way.

Assay: Confirmatory qHTS for Identification of Small Molecule Activators of Huntingtin-Antisense Promoter Activity
Conditions: HEK293 HTT-AS promoter firefly luciferase reporter, 24 h; series mostly up to 57.5 µM
Summary of the method: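 Plated reporter HEK293 cells (24 h) received library compounds at up to 57.5 uM final or 50 uM PTC124, incubated 24 h at 37C; firefly luciferase luminescence was then recorded with Dual-Glo reagent.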

Row | SMILES | Potency
1 | CCOc1ccc(N(Cc2ccccc2)C(=O)c2nc(SC)ncc2Cl)cc1 | inactive
2 | O=C(Nc1ccc(F)cc1F)c1ccc2c(c1)CCN2S(=O)(=O)c1ccc(Cl)cc1 | inactive
3 | CCCCN(C)C(=O)C1CCCN(c2ncnc3onc(C)c23)C1 (centres undefined) | inactive
4 | CCS(=O)(=O)NCCc1sc2nc(-c3ccc(OC)cc3)nn2c1C | inactive
5 | COc1ccc(C)cc1NC(=O)Cn1c(=O)cc(C)c2c(C)nn(C)c21 | inactive
6 | COC(=O)c1c(C)oc2ccc(N(C(=O)c3ccncc3)S(=O)(=O)c3cc(C)ccc3C)cc12 | inactive
7 | CCc1ccc(NC(=O)c2ccc3oc(=O)n(Cc4ccccc4)c3c2)cc1 | inactive
8 | CCN(C(=O)c1cc2c(s1)-c1ccccc1OC2)c1cccc(C(F)(F)F)c1 | inactive
9 | CCOCCCNC(=O)c1c[nH]c2ccc(S(=O)(=O)N(C)c3ccc(Cl)cc3F)cc2c1=O | inactive
